These results are taken from the supplement of paper PMC9446081.

The whole screen tested about 39,000 compounds, of which about 220 (0.56%) showed activity. Shown is part of a subset that was picked to be rich in actives.
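Also: Wild-type cells incubated without shaking, value is the mean of two biological replicates.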

For the assay, the system named is Escherichia coli K-12 BW25113. In words: relative growth (OD600 normalised to plate interquartile mean) (fraction); higher = less growth inhibition, active = 0.2 or less. Conditions: 50 µM; LB; incubation time: overnight (16-24 h).
Regarding `COc1ccc([Si](C)(C)[C@H]2[C@H](CCOC(=O)NCCCCCC(=O)NO)O[C@]3(C(=O)N(Cc4cccc(N5CCCCC5=O)c4)c4ccccc43)[C@@H]2C)cc1`, the relative growth is 1.02 (inactive).

Turning to `Cc1noc(C)c1NC(=O)Nc1cccc2c1O[C@@H](CN(C)Cc1ccc(-c3ccccc3)cc1)[C@H](C)CN([C@@H](C)CO)C2=O`, the relative growth was 1.01 (inactive).

Regarding `NCC1CCN(Cc2ccccc2)CC1`, the relative growth is 1.02 (inactive).

As for `C[C@H](CO)N1C[C@H](C)[C@@H](CN(C)C(=O)Nc2cccc3ccccc23)OCCCC[C@H](C)Oc2ccc(NS(C)(=O)=O)cc2C1=O`, the relative growth was 1.01 (inactive).

Consider `CON=C(C(=O)N[C@@H]1C(=O)N2C(C(=O)O)=C(CSc3nc(=O)c(O)nn3C)CS[C@H]12)c1csc(N)n1`, for which the relative growth was 0.0335 (active).

Regarding `CN(C)C(=O)C[C@@H]1CC[C@@H]2[C@H](COC[C@H](O)CN2S(=O)(=O)c2ccccc2)O1`, the relative growth was 1.02 (inactive).

Consider `COc1cc2c(cc1OC)C(=O)C(CC1CCN(Cc3ccccc3)CC1)C2.Cl` (stereo not given), for which the relative growth is 0.0489 (active).

Take `Cc1noc(C)c1NC(=O)Nc1cccc2c1O[C@H](CN(C)Cc1ccc(Oc3ccccc3)cc1)[C@H](C)CN([C@H](C)CO)C2=O`: the relative growth was 0.982 (inactive).

With `C[C@@H]1CN([C@H](C)CO)C(=O)c2cccc(NC(=O)Nc3cccc4ccccc34)c2O[C@H]1CN(C)S(=O)(=O)c1ccccc1`, the relative growth is 0.987 (inactive).

On to `COC(=O)N/N=C/c1ccc([N+](=O)[O-])o1`, for which the relative growth was 0.0393 (active).

With `Cn1cc(CN2CCC(C(=O)N[C@@H](c3ccc(F)cc3)c3ccc4ccccc4n3)CC2)c2ccccc21`, the relative growth was 0.963 (inactive).

As to `CC(=O)On1cc(F)c(=O)[nH]c1=O`, the relative growth was 0.0691 (active).

As to `COCCc1nc2c([nH]1)c(=O)n(C)c(=O)n2C`, the relative growth is 0.97 (inactive).

As to `CCOC(=O)Cn1cc(F)c(=O)[nH]c1=O`, the relative growth is 1.06 (inactive).

In the case of `CC1CCC2(C)C(C=O)=CCCC2C1(C)CC1OC(O)C(=O)C12CO2` (stereo not given), the relative growth was 0.0462 (active).

As for `Cl.O=C1CC2(CCCC2)CC(=O)N1CCCCN1CCN(c2ncccn2)CC1`, the relative growth is 0.0493 (active).

With `O=c1nc[nH]c2n[nH]cc12`, the relative growth is 1.03 (inactive).

In the case of `C[C@@H]1CCCCO[C@@H](CN(C)CC2CCCCC2)[C@@H](C)CN([C@H](C)CO)C(=O)c2cc(N(C)C)ccc2O1`, the relative growth is 1 (inactive).

For `O=C1CN(N=Cc2ccc(-c3ccc([N+](=O)[O-])cc3)o2)C(=O)[N-]1.[Na+]`, the relative growth is 1.06 (inactive).

In the case of `C[C@H](CO)N1C[C@H](C)[C@@H](CN(C)C(=O)Nc2ccc(C(F)(F)F)cc2)Oc2ccc(NS(=O)(=O)c3ccc(Cl)cc3)cc2CC1=O`, the relative growth was 0.982 (inactive).

Take `Oc1c(Cl)cc(Cl)c(Cl)c1Cc1c(O)c(Cl)cc(Cl)c1Cl`: the relative growth is 0.0546 (active).

Regarding `CN(C)CCN1CCc2ncc(Cn3cncn3)n2CC1`, the relative growth is 0.99 (inactive).

Consider `C[C@@H]1CCCCO[C@@H](CN(C)S(=O)(=O)c2cccs2)[C@@H](C)CN([C@H](C)CO)C(=O)c2cc(NC(=O)Nc3ccccc3)ccc2O1`, for which the relative growth is 1.02 (inactive).

As to `N[C@@H]1CC[C@@H](c2ccc(Cl)c(Cl)c2)c2ccccc21`, the relative growth was 0.0794 (active).

On to `C[C@@H]1CCCCO[C@H](CN(C)Cc2ccc(C(F)(F)F)cc2)[C@H](C)CN([C@H](C)CO)C(=O)c2cc(NS(=O)(=O)c3ccc(F)cc3)ccc2O1`, for which the relative growth was 1.02 (inactive).

As to `COCCNC(=O)C[C@H]1C[C@H]2c3cc(NS(C)(=O)=O)ccc3O[C@H]2[C@H](CO)O1`, the relative growth was 1.01 (inactive).

As to `CCC1OC(=O)C(C)C(OC2CC(C)(OC)C(O)C(C)O2)C(C)C(OC2OC(C)CC(N(C)C)C2O)C(C)(O)CC(C)C(=O)C(C)C(O)C1(C)O.CCCCCCCCCCCCCCCCCC(=O)O` (stereo not given), the relative growth is 0.665 (inactive).

With `CCC1OC(=O)C(C)C(OC2CC(C)(OC)C(O)C(C)O2)C(C)C(OC2OC(C)CC(N(C)C)C2O)C(C)(O)CC(C)C(=NOCOCCOC)C(C)C(O)C1(C)O` (stereo not given), the relative growth is 0.613 (inactive).

For the molecule `COCC1=C(C(=O)OC(C)OC(=O)OC(C)C)N2C(=O)C(NC(=O)C(=NOC)c3csc(N)n3)C2SC1` (stereo not given), the relative growth was 0.551 (inactive).

Consider `CC1=C(C(=O)O)N2C(=O)C(NC(=O)C(N)c3ccc(O)cc3)C2SC1` (stereo not given), for which the relative growth is 0.986 (inactive).

Consider `C[C@H]1CN([C@@H](C)CO)C(=O)c2cccc(NS(=O)(=O)c3cn(C)cn3)c2O[C@@H]1CN(C)S(=O)(=O)c1cccs1`, for which the relative growth is 1.01 (inactive).

Take `COC(=O)C1=C[C@@H](O)[C@@H](O)[C@H](O[C@@H]2O[C@H](COC(=O)/C=C/c3ccccc3)[C@@H](O)[C@H](O)[C@H]2O)C1`: the relative growth was 0.984 (inactive).

Take `CC(C)NC(=O)Nc1ccc2c(c1)C(=O)N([C@H](C)CO)C[C@@H](C)[C@H](CN(C)Cc1ccc(C(F)(F)F)cc1)OCCCC[C@@H](C)O2`: the relative growth was 1.02 (inactive).

As for `Cc1noc(C)c1NC(=O)Nc1ccc2c(c1)CC(=O)N([C@@H](C)CO)C[C@H](C)[C@H](CN(C)S(=O)(=O)c1ccccc1)O2`, the relative growth was 0.971 (inactive).

Turning to `CC[C@H]1OC(=O)[C@H](C)[C@@H](O[C@H]2C[C@@](C)(OC)[C@@H](O)[C@H](C)O2)[C@H](C)[C@@H](O[C@@H]2O[C@H](C)C[C@H](N(C)C)[C@H]2O)[C@](C)(OC)C[C@@H](C)C(=O)[C@H](C)[C@@H](O)[C@]1(C)O`, the relative growth was 0.0351 (active).

For `Cc1cn([C@@H]2C[C@H](O)[C@@H](CO)O2)c(=O)[nH]c1=O`, the relative growth is 0.988 (inactive).

For the molecule `Cl.Cl.N=C(NCCCCCCNC(=N)NC(=N)Nc1ccc(Cl)cc1)NC(=N)Nc1ccc(Cl)cc1`, the relative growth is 0.0423 (active).

Consider `Cc1noc(C)c1NC(=O)N(C)C[C@H]1OCCCC[C@@H](C)Oc2ccc(NS(=O)(=O)c3ccccc3)cc2C(=O)N([C@@H](C)CO)C[C@H]1C`, for which the relative growth is 1.01 (inactive).

Regarding `COCC#Cc1ccc2c(c1)O[C@@H](CN(C)S(=O)(=O)c1ccc(C)cc1)[C@@H](C)CN([C@H](C)CO)S2(=O)=O`, the relative growth is 1.02 (inactive).

For the molecule `CCN1CCN(c2ccc(Nc3cc(N(C)C(=O)Nc4c(Cl)c(OC)cc(OC)c4Cl)ncn3)cc2)CC1`, the relative growth was 0.975 (inactive).

As for `C[C@H]1CN([C@@H](C)CO)C(=O)c2cc(NS(=O)(=O)c3cn(C)cn3)ccc2O[C@H]1CN(C)Cc1ccc(C(=O)Nc2ccccc2N)cc1`, the relative growth is 1.04 (inactive).

With `Cn1c(=O)oc2cc(S(=O)(=O)N3CCC[C@H](C(=O)NN4CCOCC4)C3)ccc21`, the relative growth is 0.99 (inactive).

For the molecule `COc1ccc(S(=O)(=O)N(C)C[C@@H]2Oc3ncc(C#Cc4ccc(OC)c(OC)c4)cc3C(=O)N([C@H](C)CO)C[C@@H]2C)cc1`, the relative growth is 0.91 (inactive).

With `CCCCCCO[C@@H](C)c1cccc(-c2csc(NC(=O)c3cc(Cl)c(/C=C(\C)C(=O)O)c(Cl)c3)n2)c1OC`, the relative growth was 0.777 (inactive).

For the molecule `CN1CCN(C(=O)C[C@H]2CC[C@@H]3[C@H](COC[C@H](O)CN3CC3CCCC3)O2)CC1`, the relative growth is 1 (inactive).

In the case of `CNC1C(OC2C(OC3C(O)C(O)C(NC(=N)N)C(O)C3NC(=N)N)OC(C)C2(O)C=O)OC(CO)C(O)C1O.O=S(=O)(O)O` (stereo not given) [STREPTOMYCIN SULFATE [5mM; 10% aq DMSO + 5mM ethanolamine]], the relative growth is 1.11 (inactive).

For `NC(=O)[C@@H]1CC[C@@H]2CN1C(=O)N2OS(=O)(=O)O`, the relative growth was 0.19 (active).

As to `COc1ccc(NC(=O)N(C)C[C@H]2Oc3c(NS(=O)(=O)c4cn(C)cn4)cccc3C(=O)N([C@@H](C)CO)C[C@@H]2C)cc1`, the relative growth was 0.995 (inactive).

Regarding `C[C@H]1CN([C@@H](C)CO)C(=O)c2ccccc2-c2ccccc2CO[C@H]1CN(C)S(=O)(=O)c1ccc(C(F)(F)F)cc1`, the relative growth is 1.04 (inactive).

In the case of `C[C@@H]1CN([C@H](C)CO)C(=O)c2cc(NS(=O)(=O)c3ccc(F)cc3)ccc2O[C@@H](C)CCCCO[C@@H]1CN(C)Cc1ccc(C(=O)O)cc1`, the relative growth was 1 (inactive).

Take `CN(C)[C@@H]1C(=O)[C@@H](C(N)=O)C(=O)[C@@]2(O)C(=O)[C@H]3C(=O)c4c(O)cccc4C[C@H]3C[C@@H]12`: the relative growth was 0.972 (inactive).

In the case of `CC[C@@H](C)CCCCC(=O)N[C@@H](CCN)C(=O)N[C@H](C(=O)N[C@@H](CCN)C(=O)N[C@H]1CCNC(=O)[C@H]([C@@H](C)O)NC(=O)[C@H](CCN)NC(=O)[C@H](CCN)NC(=O)[C@H](CC(C)C)NC(=O)[C@@H](Cc2ccccc2)NC(=O)[C@@H](CCN)NC1=O)[C@@H](C)O`, the relative growth is 0.0424 (active).

Regarding `C[C@H](O)CC1=C[C@H](O)[C@@H](C)OC1=O`, the relative growth is 1.01 (inactive).

As to `CSC1=N[C@@]2(C)CCCC[C@@H]2c2c1ccc1ccccc21`, the relative growth was 1.01 (inactive).

For `O=C(C[C@H]1C[C@@H]2c3cc(NC(=O)C4CCOCC4)ccc3O[C@@H]2[C@@H](CO)O1)NCc1cc(F)ccc1F`, the relative growth was 0.984 (inactive).
